High-throughput results deposited in PubChem by National Center for Advancing Translational Sciences (NCATS).
Rows were chosen to be rich in hits. Some 13% of all compounds tested hit in one or more screens of this group.
Pf growth 96h: Primary qHTS for delayed death inhibitors of the malarial parasite plastid, 96 hour incubation | P. falciparum luciferase reporter growth, 96 h | Potency, µM (highest dose often 28.7 µM), usual class: inhibitors | 320,000 compounds, 6.9% hits | AID 504834, 2011
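Cell-based qHTS: luciferase-tagged P. falciparum in erythrocytes (2% hematocrit, 0.05% parasitemia final) incubated with compounds for 96 hours, 37 C, 5% CO2; luciferase detection reagent then added and luminescence measured.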
Pf growth 48h: Primary qHTS for delayed death inhibitors of the malarial parasite plastid, 48 hour incubation; Potency, µM (highest dose often 28.7 µM), most hits filed as inhibitors; P. falciparum luciferase growth in erythrocytes, 48 h; 310,000 compounds, 5.9% hits
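Compounds are pin-transferred into medium, infected erythrocytes (2% hematocrit, 0.1% parasitemia final) are added, and plates sit one parasite generation at 37 C in 5% CO2. Detection reagent is then added and luminescence measured.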
HCV inh: qHTS Assay for Inhibitors of Hepatitis C Virus (HCV); 340,000 compounds, 3.4% hits; Potency, µM (top dose mostly 41.8 µM), actives largely listed as inhibitors; AID 651820, 2012; Huh7.5.1 HCVcc-Cre infection, luciferase reporter, 44 h
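Infectious HCV cell culture screen: compound-treated cells (1,000/well, pre-plated 4 h) are infected with HCVcc-Cre at roughly 0.5 moi and grown 44 h. Infection is quantified by luciferase signal after 15 min substrate incubation at room temperature.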
HCMV inh: qHTS Assay for inhibitors of the human cytomegalovirus (HCMV); activity change, negative = inhibition, % at 57.5 µM; 410,000 compounds, 4.5% hits; HFF cells, HCMV-luciferase reporter, 72 h; hits give low values; AID 1259415, 2018; in the data active = activity change below about -60%; inconclusive = no clear call, values can overlap the other calls; inactive = above about -39%
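Compounds were evaluated in HFFs infected with an HCMV luciferase reporter virus (MOI 1 PFU/cell). Luciferase in lysates collected 72 h post infection served as the replication measure.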
A number is an active result; i = inactive; ? = inconclusive; nt = no result given; [ ] = dose if it differs, or a comment. Unless noted, calls follow the shape of the dose curve; as a rule, active = well fitted inhibition curve with a large enough effect; inconclusive = small, poorly fitted or top-dose-only effect, or another doubt; inactive = no such curve, though single readings can be large or run the other way.

SMILES	Pf growth 96h	Pf growth 48h	HCV inh	HCMV inh
O=C(NCC(c1cccs1)N1CCOCC1)C1CCN(S(=O)(=O)c2cccc(C(F)(F)F)c2)CC1 (centres undefined)	10µM	?	i[8.37 µM]	i
CCOc1ccc(C(=O)c2oc3ccccc3c2NC(=O)c2cc(-c3ccc(C)cc3)on2)cc1	nt	nt	nt	i
Cc1ccc(-c2cc3c(nn2)-c2ccccc2C3=O)cc1	0.37µM	0.52µM	i	i
Cc1cccc(C2C3=C(Nc4[nH]n(-c5ccccc5)c(=O)c42)c2ccccc2C3=O)c1 (centres undefined)	?	?	i	-88
CC1C(=NO)C(C)C(c2ccccc2)NC1c1ccccc1 (centres undefined)	nt	i	i	i
COc1ccc(-c2cc(C(=O)NCCc3ccccc3)c3c(-c4ccccc4)[nH]nc3n2)cc1	nt	nt	nt	-82
Cc1ccccc1-c1nc(CN2CCC(C(=O)NCCCN3CCCC3)CC2)c(C)o1	i	?	14.1µM	i
CCC(=O)NC(=S)NNC(=O)c1ccc([N+](=O)[O-])cc1	13µM	?	i	i
CC(=O)N1N=C(c2ccccc2)CC1c1ccc2c(c1)OCO2 (centres undefined)	i	i	i	i
Cc1nn(C(=O)c2cccc(F)c2)c(C)c1S(=O)(=O)N1CCCCCC1	nt	nt	nt	-91
CC(C)CC(=O)NCC(c1ccc2c(c1)OCO2)N1CCN(c2ccccc2)CC1 (centres undefined)	nt	nt	nt	i
Cc1cc(NC(=O)c2ccc3[nH]c(C)c(C)c3c2)ccn1	2.62µM	2.62µM	2.51µM	i
COc1ccc(NC(=O)c2cc3ccc4c5ccccc5[nH]c4c3cc2O)cc1	5.86µM	?	i	i
COC(=O)c1cc(C)nc2c1c(=O)nc(SCc1cccc(C(F)(F)F)c1)n2C1CC1	nt	nt	nt	i
CC(=O)c1ccc(NC(=O)CCCN2C(=O)C(c3ccccc3)Oc3cccnc32)cc1 (centres undefined)	?	?	i	i
CCOC(=O)c1c(NC(=O)COc2ccccc2)sc(C(C)=O)c1C	nt	nt	nt	i
CC(C)(C)OC(=O)NCCCCCNC(=O)c1nc[nH]c1C(=O)NCCCCCNC(=O)OC(C)(C)C	nt	nt	10µM	-75.1
COc1cc2cnc(-c3ccsc3)cc2cc1OC	nt	nt	?	i
CC(C)c1ccc(NC(=O)c2cn(C3CCCC3)c(=O)c3c2c2ccccc2n3C)cc1	nt	nt	nt	i
COc1ccc(C2CC(c3ccccc3)=NN2C(=O)COC(=O)c2nc3nc(C)cc(C)n3n2)cc1 (centres undefined)	?	?	10µM	i
Cn1nnnc1Sc1ncnc2scc(-c3ccc(Br)cc3)c12	nt	nt	nt	-98
COC(=O)c1ccc(CSc2nnc(CS(=O)Cc3ccc(Br)cc3)n2-c2ccccc2)cc1 (centres undefined)	?	?	14.1µM	i
COc1ccc(NC(=O)CN(c2cc(C)cc(C)c2)S(=O)(=O)c2c(C)noc2C)cc1OC	12µM	?	i	i
CCOc1ccc(NC(=O)C2CCN(S(=O)(=O)c3c(C)noc3/C=C/c3ccco3)CC2)cc1	nt	nt	nt	-77.6
N#C/C(=C(/O)c1cccc(F)c1)c1nc2ccccc2s1	i	i	i	-70
SMILES	Pf growth 96h	Pf growth 48h	HCV inh	HCMV inh
NC(=O)C1CN(C(=O)c2cccc(S(=O)(=O)N3CCc4ccccc43)c2)c2ccccc2O1 (centres undefined)	?	8.3µM	i	-105
Cc1nc(N2CCN(Cc3ccccc3)CC2)nc2c1C(=O)CCC2	i	?	?	-97
Cc1onc(-c2c(F)cccc2Cl)c1C(=O)NCc1ccco1	1.5µM	i	i	i
COc1ccc(NCc2cccn2-c2nnc(N3CCCCCC3)s2)cc1	nt	nt	nt	i
COC(=O)c1ccc(Cn2nnc3sc4c(c3c2=O)CCC(C)C4)cc1 (centres undefined)	nt	nt	nt	i
Cc1cccc(C)c1-n1nnnc1C(c1ccnc2ccccc12)N1CCN(C(=O)OCc2ccccc2)CC1 (centres undefined)	nt	nt	nt	i
CC[n+]1c(/C=C/C=C/N(C(C)=O)c2ccccc2)sc2ccccc21	9.3µM	4.7µM	?	?
Cc1ccc(S(=O)(=O)c2cc(N3CCOCC3)nc(-c3ccccc3)n2)cc1	8.28µM	?	i	i
CCN(CC)c1c([N+](=O)[O-])c(=O)n(CC)c2ccccc12	?	13µM	?	i
COc1ccc(CCCc2nnc(SCC(=O)Nc3ccc(C)cc3)o2)cc1	nt	nt	nt	i
COc1ccc2c(c1)OC[C@H]1[C@H]2N2C(=O)c3cc(F)ccc3NC(=O)[C@@]2(C)[C@H]1c1ccccc1	nt	nt	11µM	i
CCOC(=O)c1sc(NC(=O)c2c(-c3ccccc3)c(-c3ccccc3)nn(C)c2=O)nc1C	nt	nt	nt	i
O=C(Nc1ccccc1N1CCN(C(=O)c2ccc(Cl)cc2)CC1)c1ccc([N+](=O)[O-])o1	i	6.6µM	?	nt
CN(CCc1ccccn1)C(=O)CCC1CCCN(C(=O)CN2CCCCCC2)C1 (centres undefined)	i	i	i	i
CCOC(=O)[C@H]1[C@H]2COc3ccc(Cl)cc3[C@@H]2N2C(=O)c3cc(OC)ccc3NC(=O)[C@@]12C	?	?	?	i
COc1ccc(OC)c(S(=O)(=O)NCCc2csc3nc(-c4ccccc4)nn23)c1	nt	nt	nt	i
CN(C(=O)c1ccc(NC(=O)Cc2cccc(NC(=O)C3CCN(C(=O)CCc4ccccc4)CC3)c2)cc1)C1CCCC1	1.9µM	9.3µM	i	i
COc1cccc(/C=N/NC(=O)C[n+]2ccccc2)c1O	5.86µM	?	i	i
COc1ccc(S(=O)(=O)N2CCC(C(=O)Nc3cccc(C(C)=O)c3)CC2)cc1	?	12µM	i	i
c1ccc(CSC2=NNC(c3ccccn3)S2)cc1 (centres undefined)	?	2.08µM	?	i
COc1cc(CN(C(=O)c2ccccc2)c2ccccn2)cc(OC)c1OC	nt	nt	nt	i
Cc1cccc(NC(=O)CSc2nc(-c3cccs3)cc(C(F)(F)F)c2C#N)c1C	nt	nt	nt	i
COc1ccc2c(c1)C(n1c(C)ccc1C)C(=O)N2C (centres undefined)	nt	nt	nt	i
O=C(Nc1ccncc1)c1ccc(Cl)c(S(=O)(=O)N2CCCC2)c1	?	12µM	?	-71
Cc1cc(C)c2nc(-c3ccccc3)ccc2c1	nt	nt	nt	i
O=c1cc(/C=C/c2cccs2)[nH]c2ccccc12	nt	9.3µM	?	-85
COC(=O)C(CC(=O)c1ccc(Cl)cc1)c1ccccc1 (centres undefined)	nt	nt	i	-101.1
